Records with an inconclusive call do not appear. Activity calls are given as the source filed them. How the source made its calls: active means hit-call score of the fitted dose curve at least 0.9, where 1 is the maximum; inconclusive means response in the unintended direction; inactive means score below 0.9.

These results are taken from PubChem BioAssay (EPA / NIEHS).

In this assay the target is mouse Estrogen Receptor alpha (Era), Esr1 (gene 13982) (UniProt P19785). Kind of assay: NVS_NR_mERa: NovaScreen (NVS) Nuclear Receptor Binding Assay for mouse Estrogen Receptor alpha (Era) (AID 2283378). The method, then: NVS_NR_mERa is a biochemical, single-readout assay that uses extracted gene-proteins in a cell-free assay. Measurements were taken 18 hours after chemical dosing in a 96-well plate.NVS_NR_mERa is one of one assay component(s) measured or calculated from the NVS_NR_mERa assay. It is designed to make measurements of radioligand binding, a form of binding reporter, as detected with scintillation counting signals by Filter-based radiodetection technology.Data from the assay component NVS_NR_mERa was analyzed into 1 assay endpoint. This assay endpoint, NVS_NR_mERa, was analyzed in the positive analysis fitting direction relative to DMSO as the negative control and baseline of activity. Using a type of binding reporter, loss-of-signal activity can be used to understand changes in the binding as they relate to the gene Esr1. Furthermore, this assay endpoint can be referred to as a primary readout, because the performed assay has only produced 1 assay endpoint. To generalize the intended target to other relatable targets, this assay endpoint is annotated to the nuclear receptor intended target family, where the subfamily is steroidal.
mouse Estrogen Receptor alpha (Era), Esr1 (gene 13982), sequence (P19785 whole entry, looked up): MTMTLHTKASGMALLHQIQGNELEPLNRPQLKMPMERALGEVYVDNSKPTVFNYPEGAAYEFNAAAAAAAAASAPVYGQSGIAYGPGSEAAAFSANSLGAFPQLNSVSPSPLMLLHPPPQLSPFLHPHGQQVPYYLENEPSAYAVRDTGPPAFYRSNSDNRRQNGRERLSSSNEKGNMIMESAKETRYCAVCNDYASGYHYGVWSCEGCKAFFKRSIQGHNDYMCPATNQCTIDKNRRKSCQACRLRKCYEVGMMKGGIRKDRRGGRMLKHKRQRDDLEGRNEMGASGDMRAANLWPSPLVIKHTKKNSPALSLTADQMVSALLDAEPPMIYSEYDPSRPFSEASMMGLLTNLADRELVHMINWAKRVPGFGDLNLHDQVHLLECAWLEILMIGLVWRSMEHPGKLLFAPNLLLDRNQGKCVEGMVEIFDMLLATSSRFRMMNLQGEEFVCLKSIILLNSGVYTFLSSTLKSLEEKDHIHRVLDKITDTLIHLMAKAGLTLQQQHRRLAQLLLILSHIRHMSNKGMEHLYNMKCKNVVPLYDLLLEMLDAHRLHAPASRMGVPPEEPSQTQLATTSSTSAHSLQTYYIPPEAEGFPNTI
Binding assays used specific radioligands (tritiated, iodinated) with non-radioactive competitive displacement ligands in agonist or antagonist protocols (as indicated) and various reference compounds and inhibitors to titrate specific binding to receptors and transporters. Most enzyme assays (CYPs, kinases, phosphatases, proteases, HDACs) used recombinant protein and specific substrates (fluorescence mostly, some colorimetric and radioactive) and inhibitors, followed by a biochemical separation of substrate and product. All assays for the biochemical HTS were initially run in duplicate at a single concentration (10 uM for CYP450 assays and 25 uM for all others). […] Each assay was run with positive and negative controls, and concurrent controls on every plate. The follow-up (secondary) screen tested active chemical-pairs in concentration series, as well as a few additional assays not tested in the primary screen, some selected negative inactives, and several cases re-run in the concentration series for confirmatory purposes.
For `CCCCCCCCCCCCOCCOS(=O)(=O)O`, the concentration at half-maximal activity (AC50) was 29.4 µM (active).
`CN(C)CCC=C1c2ccccc2CCc2ccccc21`: the call was inactive.
Consider `CC(=O)CC(=O)N(C)C`, for which the molecule was called inactive.
Take `FC(F)(F)c1ccc(Cl)c(Cl)c1`: the call was inactive.
On the same count and under the same terms, next, `CC(=O)C1C(=O)C=C(C)OC1=O` (stereo not given): “inactive”.
For the molecule `CCCCCCCCOC(=O)c1ccc(O)cc1`, the concentration at half-maximal activity (AC50) was 1.72 µM (active).
With `CCC(C)(C)C1CCC(=O)CC1`, the call was inactive.
In the case of `CCC(C)(C)c1cc(O)c(C(C)(C)CC)cc1O`, the result was inactive.
Still for that read-out and setting: next, `CCCCCC(=O)O[C@]1(C(C)=O)CC[C@H]2[C@@H]3CCC4=CC(=O)CC[C@]4(C)[C@H]3CC[C@@]21C`: “inactive”; `CCNC(=S)NCC`: “inactive”.
`CCCCCCCCCOS(=O)(=O)O`: the half-maximal activity concentration (AC50) is 12.7 µM (active).
As for `Cc1cccc(O)c1`, the result was inactive.
For `O=S1(=O)CC(Cl)(Cl)C(Cl)(Cl)C1`, the molecule was called inactive.
On to `CN1CCc2cccc3c2[C@H]1Cc1ccc(O)c(O)c1-3`, for which the AC50 was 0.309 µM (active).
Same read-out and setting: with `CC(O)CN` (stereo not given) the figure was 6.65 µM (active); with `CCCCCCOc1ccc(O)cc1`, 0.174 µM (active).
Turning to `CC12CCC(C1)C(C)(C)C2O` (stereo not given), the molecule was classed as inactive.
Regarding `CC(C)(C)c1ccc(S)cc1`, the concentration at half-maximal activity (AC50) was 10.6 µM (active).
The same measure, in the same setting: next, `COC(=O)C(C)Oc1ccc(Oc2ncc(C(F)(F)F)cc2Cl)cc1` (stereo not given): 0.164 µM (active).
Turning to `CC/C=C\CCOC(C)OCC` (stereo not given), the molecule was called inactive.
On the same count and under the same terms, with `COc1ccccc1O` the entry was “inactive”.
Same read-out and setting: next, `CCCCCCC(C)O` (stereo not given): “inactive”.
In the case of `CCOCC(C)O` (stereo not given), the half-maximal activity concentration (AC50) is 35 µM (active).
For the molecule `CCc1cccc(O)c1`, the result was inactive.
In the case of `O=C1OC2(c3ccc(O)cc3Oc3cc(O)ccc32)c2ccccc21`, the concentration at half-maximal activity (AC50) was 25 µM (active).
